Assay [1] is described as follows: inhibitors of Chlamydomonas gravitaxis, primary screen, whole organism, Chlamydomonas reinhardtii, WT vs cilia-less mutant, absorbance, 96-well (AID 463189).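 Further: 0% = wild type cc124 cells in DMSO and 100% = ciliumless bld1 mutant cells.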 As to conditions: OD600 absorbance, 2 days, at 10 µM, stronger effect = higher value.
A short description of assay [2]: inhibitors of E-selectin induction by TNFa, primary screen, imaging, HUVEC, immunofluorescence, MLSMR starter and 10KST1 sets (AID 487;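 active means visually confirmed hit in the image check and inhibition above 20%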;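 on inhibition: signal is fraction of cell area covered by stained E-selectin grains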;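 on nuclei count: 100% = median nuclei count of all wells on the same plate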). The following applies: HUVEC TNFalpha-induced E-selectin immunofluorescence imaging, at 2 µM; inhibition: stronger effect = higher value; nuclei count: measured here: cell number, toxicity.
The nature of assay [3]: DUSP6 inhibitors restoring Erk phosphorylation by chemical complementation, primary imaging in DUSP6-transfected HeLa (AID 609;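 active means compounds giving at least 50% inhibition in the cell-based MKP-3 phosphatase rescue imaging test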;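 on inhibition: phospho-Erk level distribution per well compared with pooled transfected vehicle control wells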). As to conditions: HeLa MKP-3 transfected, phospho-Erk imaging KS statistic, at 10 µM.
Assay [4] addresses Dual specificity protein phosphatase 6 (Homo sapiens) (UniProt Q16828). The assay is described as above. As to conditions: HeLa MKP-3 transfected, phospho-Erk imaging KS statistic, at 10 µM, stronger effect = higher value.
Assay [5] deals with Voltage-gated potassium channel subunit beta-2 (Rattus norvegicus) (UniProt P62483). Put plainly: KvBeta enzyme negative modulators, primary screen, biochemical, NADPH fluorescence (AID 622;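 active means fluorescence slope higher than the sample average by over 3 SD, cut at about -0.22 in these data, passing the limit was not always enough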;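 further: slope of raw intensity against log time taken from 70 to 1610 s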). As to conditions: recombinant KvBeta, 4-cyanobenzaldehyde reduction, at 10 µM, stronger effect = higher value.
Assay [6] shares this target. Put plainly: KvBeta positive modulators, primary screen, biochemical, NADPH fluorescence (AID 623;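 active means NADPH fluorescence slope more negative than the mean of all samples by about 3 SD, 99.7% confidence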;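 further: fluorescence intensity change per second fitted from 20 to 320 s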). The following applies: Recombinant KvBeta, NADPH fluorescence decrease slope, 10 min; at 10 µM; stronger effect = lower value.
Assay [7] concerns the target Muscarinic acetylcholine receptor M4 (Homo sapiens) (UniProt P08173). Nature of the assay: compounds altering M4/GIRK thallium flux, either direction, primary screen, M4 allosteric agonist project, cell-based, HEK293 M4/GIRK, BTC-AM (AID 625;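 active means fluorescence slope after compound addition differing from the mean of all tested samples at 99.7% confidence, mostly higher but some lower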;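 further: thallium influx through GIRK channels coupled to M4 in HEK293 cells with BTC-AM dye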). As to conditions: at 10 µM, actives lie on both sides.
Assay [8] is described as follows: inhibitors of larval lipid processing in zebrafish, primary screen, whole organism, PED6 fluorescence, gall bladder and intestine (AID 686;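 active means a full or partial loss of lipid-probe fluorescence in the fish gall bladder, intestine or both, judged by eye; inactive means no fluorescence loss, or compound toxic to the fish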;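 further: larvae 5 to 7 days old with five fish per well; signal comes from phospholipase A2 cleavage of quenched PED6 carried via bile; overnight exposure to compound and PED6 before scoring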). As to conditions: Zebrafish larvae PED6 lipid processing, fluorescence scoring.
A short description of assay [9]: inhibitors of mutant huntingtin aggregation, primary screen, imaging, exon1htt(103Q)mCFP cells, high-content imaging (AID 483;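 active means visual image review flags a hit and inhibition of aggregation exceeds 20%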;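 further: compound exposure lasted 3 days before fixation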;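 on nuclei count: percent of the per-plate median nuclei count of sample wells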). As to conditions: exon1htt(103Q)mCFP cell line, aggregate imaging, at 2 µM; inhibition of aggregation: stronger effect = higher value; nuclei count: measured here: cell count, toxicity.
The target in assay [10] is Alpha-2C adrenergic receptor (Homo sapiens) (UniProt P18825). Put plainly: modulators of alpha2C/GIRK thallium flux, primary screen, cell-based, HEK293 alpha2C/GIRK1/2 (AID 624;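 active means fluorescence slope after compound addition differing from the mean of all screened samples at 99.7% confidence, in either direction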;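 further: slope of fluorescence ratio to pre-addition baseline per second over 15 to 24 s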). As to conditions: thallium flux BTC fluorescence, at 10 µM, actives lie on both sides.
Assay [11] can be described thus: inhibitors of Sendai virus-induced IRF3 signaling, primary screen, TLR/RLR signaling modifier project, cell-based, Sendai virus stimulus, luciferase, 10K MLSCN set (AID 602276;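 active means inhibition at or above 50% at 10 µM; inactive means inhibition below 50%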;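 further: firefly luciferase from ISG56 promoter only with Renilla not read in this screen; 0% = Sendai virus plus DMSO and 100% = medium plus DMSO without virus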). As to conditions: HEK293 RL24 IRF3 luciferase reporter, at 10 µM, stronger effect = higher value.
The nature of assay [12]: inhibitors of poly I:C-induced TLR3 signaling, primary screen, cell-based, poly I:C stimulus, luciferase, 10K MLSCN set (AID 602277;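 active means inhibition of the reporter signal at or above 50%; inactive means inhibition below 50%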). The following applies: HEK293-TLR3 RL24 IRF3 luciferase reporter, at 10 µM, stronger effect = higher value.
Setting [13] is: measured here: cell density z-score.
The mark [14] stands for this setting: measured here: nuclear c-Myc green intensity z-score.
[15] abbreviates: measured here: nuclear pErk red intensity z-score, stronger effect = higher value.

Where “and” joins values, the source holds several entries; their conditions need not be identical. Equal values may be shown once. Calls of active or inactive are those of the source.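 How the source made its calls, unless noted: active means inhibition at or above 50% relative to wild type and mutant plate controls; inactive means inhibition below 50%.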

Chain of Voltage-gated potassium channel subunit beta-2 (Rattus norvegicus) (P62483 whole entry, looked up): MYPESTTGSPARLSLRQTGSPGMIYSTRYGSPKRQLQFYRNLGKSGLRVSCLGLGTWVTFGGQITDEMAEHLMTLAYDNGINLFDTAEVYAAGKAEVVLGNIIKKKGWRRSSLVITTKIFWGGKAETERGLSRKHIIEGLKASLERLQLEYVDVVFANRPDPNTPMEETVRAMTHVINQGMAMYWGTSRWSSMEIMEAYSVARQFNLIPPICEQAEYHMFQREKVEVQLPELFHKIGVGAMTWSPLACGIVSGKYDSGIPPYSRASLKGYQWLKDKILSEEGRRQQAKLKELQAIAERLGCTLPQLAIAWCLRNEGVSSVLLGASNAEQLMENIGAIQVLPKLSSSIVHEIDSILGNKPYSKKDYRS
Chain of Alpha-2C adrenergic receptor (Homo sapiens) (P18825 whole entry, looked up): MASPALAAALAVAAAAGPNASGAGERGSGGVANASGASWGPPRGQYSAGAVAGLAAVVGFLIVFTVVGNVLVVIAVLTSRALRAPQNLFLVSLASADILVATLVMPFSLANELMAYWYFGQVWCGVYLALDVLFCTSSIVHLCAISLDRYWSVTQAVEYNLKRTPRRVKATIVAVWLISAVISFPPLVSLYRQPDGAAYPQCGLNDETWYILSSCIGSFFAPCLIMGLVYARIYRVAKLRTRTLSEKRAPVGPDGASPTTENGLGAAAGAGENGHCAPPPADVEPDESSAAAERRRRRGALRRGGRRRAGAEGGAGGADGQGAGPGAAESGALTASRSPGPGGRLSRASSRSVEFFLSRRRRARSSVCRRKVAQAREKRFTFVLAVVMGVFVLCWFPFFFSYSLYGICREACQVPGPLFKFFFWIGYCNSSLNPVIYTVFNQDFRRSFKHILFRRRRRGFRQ
Chain of Dual specificity protein phosphatase 6 (Homo sapiens) (Q16828 whole entry, looked up): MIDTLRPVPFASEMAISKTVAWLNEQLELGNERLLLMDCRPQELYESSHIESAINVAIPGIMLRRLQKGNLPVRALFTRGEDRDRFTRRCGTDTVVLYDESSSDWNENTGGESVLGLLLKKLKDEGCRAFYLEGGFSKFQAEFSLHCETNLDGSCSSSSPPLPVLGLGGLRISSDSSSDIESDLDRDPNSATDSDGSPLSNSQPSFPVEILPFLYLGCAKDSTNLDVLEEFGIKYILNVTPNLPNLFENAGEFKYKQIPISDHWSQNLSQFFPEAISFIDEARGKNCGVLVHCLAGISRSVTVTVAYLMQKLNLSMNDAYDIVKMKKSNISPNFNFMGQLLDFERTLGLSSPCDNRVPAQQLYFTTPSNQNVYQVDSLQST
Chain of Muscarinic acetylcholine receptor M4 (Homo sapiens) (P08173 whole entry, looked up): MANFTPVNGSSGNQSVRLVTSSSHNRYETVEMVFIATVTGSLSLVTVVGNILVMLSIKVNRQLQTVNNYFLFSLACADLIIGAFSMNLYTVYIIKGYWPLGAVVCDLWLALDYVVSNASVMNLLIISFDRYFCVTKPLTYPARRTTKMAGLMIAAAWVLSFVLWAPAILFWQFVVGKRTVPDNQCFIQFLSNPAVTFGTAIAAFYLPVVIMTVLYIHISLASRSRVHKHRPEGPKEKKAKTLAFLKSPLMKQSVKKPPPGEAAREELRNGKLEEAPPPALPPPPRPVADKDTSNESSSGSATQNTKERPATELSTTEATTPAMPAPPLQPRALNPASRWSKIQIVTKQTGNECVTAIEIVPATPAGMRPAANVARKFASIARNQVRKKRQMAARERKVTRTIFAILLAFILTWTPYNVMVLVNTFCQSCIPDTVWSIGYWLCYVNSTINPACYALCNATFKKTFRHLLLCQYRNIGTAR

As for `N[C@@H](Cn1cc(I)c(=O)[nH]c1=O)C(=O)O`, in assay [1], the inhibition (as a rule, the change of the read-out against control, counted positive when it falls) is 9.47% (inactive).
The same measure, in the same setting: for `CNc1ccc2oc(C[C@H]3O[C@@]4(CC[C@H]3C)O[C@H]([C@H](C)C(=O)c3ccc[nH]3)[C@H](C)C[C@H]4C)nc2c1C(=O)O` the value was 84.5% (active); for `C[C@]12CC[C@H]3[C@@H](CCC4C[C@H](O)CC[C@@]43C)[C@@H]1CC[C@@H]2O` (stereo partly specified), 2.75% (inactive); for `S=C=Nc1cccc(C2(N3CCCCC3)CCCCC2)c1`, 10.2% (inactive).
On the same count and under the same terms, for `C[C@]12Cc3cn4c(nc3C=C1CCC1C2CC[C@@]2(C)[C@H]1CC[C@@]2(O)C#N)nc1ccccc14` (stereo partly specified) the value was 72.1% (active).
Same read-out and setting: for `NCCc1c[nH]c2ccc(C(N)=O)cc12` the value was 4.98% (inactive); for `CCCN(CCC)CCc1ccc(O)c(O)c1`, 0.931% (inactive).
Turning to `C[N+]1(C)CCOC(O)(c2ccc(-c3ccc(C4(O)C[N+](C)(C)CCO4)cc3)cc2)C1` (stereo unspecified), in [1], the inhibition is 1.34% (inactive).
On the same count and under the same terms, the figure for `O=[N+]([O-])c1cc(O)c(O)c([N+](=O)[O-])c1` is -10.8% (inactive); for `c1ccc(C2CC2)c(OCC2=NCCN2)c1` it is 3.8% (inactive); for `CCCCC/C=C\C/C=C\C/C=C\C/C=C\CCCC(=O)NCC(=O)O` it is -0.074% (inactive).
The same measure, in the same setting: for `Cc1[nH]c2ccc(O)cc2c1CCN` the value was 5.71% (inactive); for `Oc1ccc2c3c1O[C@H]1c4[nH]c5c(c4C[C@@]4(O)[C@@H](C2)N(CC2CC2)CC[C@]314)C[C@@]1(O)[C@H]2Cc3ccc(O)c4c3[C@@]1(CCN2CC1CC1)[C@H]5O4`, -0.992% (inactive); for `COc1cc(C=C(C#N)C#N)cc(O)c1O`, 10.5% (inactive).
Same read-out and setting: the figure for `CCCCCCC(C)(C)c1ccc([C@@H]2C[C@H](O)CC[C@H]2CCCO)c(O)c1` is -3.04% (inactive).
Regarding `COc1ccc2c(c1)c(C(=O)O)c(C)n2CC(C)C`, the values for the inhibition in assay [2], in assay [4] and in assay [1] were 37.7% (inactive), -2.07% (inactive) and 36.3% (inactive), respectively. The nuclei count in assay [2] worked out at 86.4%. Besides, the z-score is -0.228 in assay [3] (setting [13]), -1.03 in [3] (setting [14]) and 0.232 in assay [3] (setting [15]). The values for the fluorescence slope in assay [5] and in [7] were -0.462 (inactive) and 0.00491 (inactive), respectively. In assay [6], the NADPH fluorescence slope was -3.5e-05 (inactive). In addition, the molecule was called inactive in assay [8].
As to `C[N+]1(C)C2CCC1CC(OC(=O)C(CO)c1ccccc1)C2` (stereo unspecified), the inhibition in assay [1] is -0.808% (inactive) and 1.27% (inactive).
The same measure, in the same setting: for `NCc1cc(=O)[nH]o1` the value was 5.71% (inactive); for `CCCN(CCC)C(=O)Cc1c(-c2ccc(Cl)cc2)nc2c(Cl)cc(Cl)cn12`, -9.74% (inactive).
On the same count and under the same terms, the figure for `COC(=O)C1=CCCN(C)C1` is -3.75% (inactive).
With `C[N+]1(C)[C@@H]2CC[C@H]1CC(OC(=O)C(CO)c1ccccc1)C2` (stereo partly specified), the inhibition of aggregation in assay [9] is -2.8% (inactive). Moreover, the nuclei count was 112% in [9]; 123% and 124% in assay [2]. In addition, the inhibition was -82.3% (inactive) and -114% (inactive) in [2]; 1.48% (inactive) and 15.3% (inactive) in assay [4]; 30.8% (inactive) and -7.87% (inactive) in assay [1]; 13.4% (inactive) and 12.2% (inactive) in assay [11]; 35.7% (inactive) and 30.4% (inactive) in assay [12]. The z-score in assay [3] (setting [13]) was -1.12 and 0.779; in assay [3] (setting [14]), 0.388 and 0.223; in [3] (setting [15]), -0.779 and -1.81. The fluorescence slope in assay [5] was -0.509 (inactive) and -0.518 (inactive). For the same molecule, in assay [6], the NADPH fluorescence slope is -2.9e-05 (inactive) and -4.5e-05 (inactive). Further, the slope in assay [10] was 0.005 (inactive) and 0.00423 (inactive). Also, the call in assay [8] was inactive.
`Nc1ccncc1`: in assay [1], the inhibition is 14.4% (inactive).
Same read-out and setting: the figure for `CC(N)[C@H](O)c1ccc(O)c(O)c1` (stereo partly specified) is 1.5% (inactive); for `NC(=NCCC[C@H](N)C(=O)O)N[N+](=O)[O-]` it is 2.94% (inactive); for `OC1CCCCC1N1CCC(c2ccccc2)CC1` (stereo unspecified) it is 3.25% (inactive).
As for `COc1ccc(Cc2nccc3cc(OC)c(OC)cc23)cc1OC`, the inhibition of aggregation in [9] is -8.7% (inactive). Moreover, the nuclei count was 110% in assay [9] and 140% in assay [2]. For the same molecule, the inhibition in assay [2] is -204% (inactive); in assay [4], 9.37% (inactive); in assay [1], -20% (inactive) and 8.29% (inactive); in assay [11] it was -5.8% (inactive); in assay [12] it was -3.94% (inactive). Moreover, the z-score was 1.76 in [3] (setting [13]), -0.33 in assay [3] (setting [14]) and -0.255 in [3] (setting [15]). In addition, the fluorescence slope in assay [5] was -0.442 (inactive). Moreover, in assay [6], the NADPH fluorescence slope was -7e-05 (inactive). The slope in assay [10] was 0.00447 (inactive). For the same molecule, the outcome in [8] was “inactive; toxic”.
On to `O=[N+]([O-])c1ccc2nc(N3CCNCC3)ccc2c1`, for which the inhibition in [1] was 14.2% (inactive).
For `CS(=N)(=O)CC[C@H](N)C(=O)O` (stereo partly specified), in [1], the inhibition was 3.52% (inactive).
Still for that read-out and setting: the figure for `Fc1ccc(C(OCCN2CCN(CCCc3ccccc3)CC2)c2ccc(F)cc2)cc1` is 12.7% (inactive).
Turning to `CCCC(C)(COC(N)=O)COC(=O)NC(C)C` (stereo unspecified), the inhibition of aggregation in [9] is 18.2% (inactive). The nuclei count in [9] turned out to be 100%; in assay [2] it was 106%. Besides, the inhibition in assay [2] was 0.8% (inactive); in assay [4], -0.493% (inactive); in [1], -1.2% (inactive) and -10.3% (inactive); in assay [11], 3.15% (inactive); in [12] it was 14.5% (inactive). Besides, the z-score in [3] (setting [13]) is -1.69; in assay [3] (setting [14]) it was 0.189; in [3] (setting [15]), -1.67. The fluorescence slope in assay [5] was -0.459 (inactive). The NADPH fluorescence slope in assay [6] is 1.2e-05 (inactive). Besides, the slope in [10] was 0.0053 (inactive). Also, in [8], the molecule was called inactive.
As for `c1ccc2c(c1)OCC(C1=NCCN1)O2` (stereo unspecified), the inhibition of aggregation in assay [9] is 2.2% (inactive). The nuclei count in [9] is 109%; in assay [2], 128%. For the same molecule, the inhibition is -66.1% (inactive) in [2]; 27.9% (inactive) in [4]; -4.66% (inactive) and 22.4% (inactive) in assay [1]; -8.86% (inactive) in assay [11]; 10.1% (inactive) in [12]. Also, the z-score was 0.816 in assay [3] (setting [13]), -0.0814 in assay [3] (setting [14]) and 0.589 in assay [3] (setting [15]). Further, the fluorescence slope in [5] is 0.111 (active). Moreover, the NADPH fluorescence slope in assay [6] is -0.000173 (inactive). In addition, the slope in assay [10] is 0.0054 (inactive). The outcome in assay [8] was inactive.
Take `CC(=O)CC(C)(C)n1c[n+](C)nn1`: the inhibition was -59% (inactive) in assay [2], -5.89% (inactive) in assay [4] and -0.884% (inactive) in assay [1]. The molecule further had a nuclei count in [2] of 155%. Moreover, the values for the z-score in assay [3] (setting [13]), in [3] (setting [14]) and in assay [3] (setting [15]) were 0.619, -0.892 and -1.39, respectively. The fluorescence slope in assay [5] was -0.383 (inactive); in assay [7], 0.00569 (inactive). Besides, the NADPH fluorescence slope in assay [6] is -5.6e-05 (inactive). Moreover, in assay [8], the outcome was inactive.
`Oc1ccc2c3c1O[C@H]1c4[nH]c5ccccc5c4C[C@@]4(O)C(C2)N(CC2CC2)CCC314` (stereo partly specified): the inhibition in [1] is 3.32% (inactive).
On the same count and under the same terms, the figure for `CCCN1CCc2cccc3c2[C@H]1Cc1ccc(O)c(O)c1-3` is 0.62% (inactive).
The same measure, in the same setting: for `CC(=O)OCC1=C(C(=O)[O-])N2C(=O)[C@@H](NC(=O)CCC[C@@H](N)C(=O)[O-])[C@H]2SC1.[Zn+2]` the value was 3.46% (inactive).
